# According to the supplement of paper PMC3334620:
# In all, about 33,000 sequences were measured (“E-score (-0.5 to 0.5)”: median about -0.054, highest 2% from about 0.35 on). The sample holds the highest values, similar sequences and a random draw of the others, so the mix is not that of the screen.
# Molecular target: T1, Stb5 (UniProt P38699)
# T1 sequence: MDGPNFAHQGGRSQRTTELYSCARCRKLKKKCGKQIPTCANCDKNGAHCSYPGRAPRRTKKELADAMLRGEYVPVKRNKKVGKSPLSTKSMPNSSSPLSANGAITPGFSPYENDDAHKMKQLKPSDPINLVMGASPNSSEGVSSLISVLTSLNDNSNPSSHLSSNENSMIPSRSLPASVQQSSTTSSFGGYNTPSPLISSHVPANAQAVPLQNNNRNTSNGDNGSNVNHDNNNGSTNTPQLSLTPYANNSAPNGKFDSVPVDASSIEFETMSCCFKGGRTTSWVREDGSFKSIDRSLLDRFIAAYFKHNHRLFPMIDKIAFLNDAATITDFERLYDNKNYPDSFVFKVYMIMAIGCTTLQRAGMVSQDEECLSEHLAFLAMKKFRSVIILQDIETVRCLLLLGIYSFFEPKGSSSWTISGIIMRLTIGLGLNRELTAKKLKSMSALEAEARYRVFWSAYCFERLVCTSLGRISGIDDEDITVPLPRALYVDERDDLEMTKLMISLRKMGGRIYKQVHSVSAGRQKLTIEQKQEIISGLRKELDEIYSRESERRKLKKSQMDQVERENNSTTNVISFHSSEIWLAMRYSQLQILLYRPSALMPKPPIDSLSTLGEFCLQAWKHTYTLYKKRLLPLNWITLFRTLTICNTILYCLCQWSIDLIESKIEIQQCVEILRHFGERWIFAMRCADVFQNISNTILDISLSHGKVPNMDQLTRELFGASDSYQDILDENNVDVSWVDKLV
# Experiment: PBM E-score (8-mer binding enrichment) (E-score (-0.5 to 0.5)); higher = stronger / more preferred TF binding
# Conditions: protein concentration: 200 nM; construct: GST-full length
# Experimental: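 Universal 'all 10-mer' protein binding microarrays (Agilent AMADID 015681) probed with GST-tagged S. cerevisiae TFs (full-length or DBD) made by in vitro transcription/translation (PURExpress), about 100-200 nM. Bound TF was detected with fluorescent anti-GST. Each ungapped 8-mer (which stands for itself and its reverse complement) is scored by the PBM enrichment score (E-score), a modified Wilcoxon-Mann-Whitney statistic from -0.5 to +0.5, computed with the Universal PBM Analysis Suite. Scale: above 0.35 generally sequence-specific binding.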
row,Sequence,PBM E-score
1,CACTGCAA,-0.139
2,GGACGGAA,0.133
3,ACCGGTAC,0.397
4,GCAACTTA,-0.0671
5,TCGACCCA,-0.256
6,CCGCGGTC,0.32
7,ACGATATG,-0.0261
8,CCCGAGAC,0.146
9,AGACCGGC,0.313
10,CAATGCCG,0.334
11,CGCATAAA,-0.127
12,CCAATGCG,-0.208
13,AATGACCA,-0.133
14,ACTTGCAA,-0.00221
15,CCCGCTGC,0.209
16,AGATGCGA,0.0797
17,CCTTAATC,0.109
18,GGGCTTAA,0.391
19,GATTAGTA,0.0787
20,AGCACCTC,-0.163
21,CCCCCGTC,0.233
22,CAACGCCG,0.318
23,GAGCAATA,-0.118
24,ACACCGCG,0.444
25,AAACAGAC,-0.131

row,Sequence,PBM E-score
1,AATCGCGT,-0.00793
2,CCCCCGCA,0.154
3,AACTCTAG,-0.33
4,ATGTCCTG,-0.0717
5,ACCGACCC,0.361
6,AATGACTC,-0.235
7,CCCTCAAC,-0.125
8,CGTGTTAA,-0.191
9,AATGCCCC,0.128
10,ATAGTACC,0.359
11,ATCAAACA,-0.234
12,ATGTCCCG,0.219
13,CGGCGGAC,0.377
14,ATAAACCC,0.373
15,CGGCAGGA,0.134
16,CCCCCCGA,0.14
17,CGTCCGGC,0.275
18,ACATCCGC,0.339
19,CAACCCGC,0.169
20,AAGCGGCA,0.344
21,AGCACCAC,-0.0526
22,CCTCTCCG,-0.171
23,TCAAGTCA,-0.175
24,CTAATCAC,0.189
25,ACCGGGTC,0.19

row,Sequence,PBM E-score
1,ACCGACGT,0.355
2,AGCGGCCG,0.252
3,CGGGGACA,0.415
4,AACGGGGC,0.294
5,ACCTCCGA,0.364
6,CGTTTGGC,0.0428
7,CGTGTTTA,0.112
8,CGTCGGAG,0.343
9,CACCGACC,0.418
10,AGTCCGGC,0.38
11,GTTAACCA,-0.181
12,CCGGGTTC,0.24
13,AGTACGAT,-0.165
14,CTGGACTA,-0.143
15,CGGTGCAC,0.0634
16,AGTGTAAC,-0.175
17,ATAACTCG,0.0637
18,ACGGATAG,-0.0573
19,ACAATTCG,-0.00889
20,GATGCCGC,0.349
21,GCTTCGAA,-0.0877
22,CGCCGGAA,0.168
23,AACTCCAT,0.144
24,AGCGCCGA,0.342
25,GCCACCGA,0.139

row,Sequence,PBM E-score
1,GGGGGACA,-0.187
2,CCACCGAA,0.117
3,CGGACTGA,0.359
4,CCGACAAA,0.353
5,AATCTCCC,-0.0498
6,TAGGACAA,-0.287
7,AGGCTCTC,-0.369
8,AATTGCCA,-0.27
9,CAGCAGTC,-0.115
10,ACAGTAAT,-0.154
11,CTAAGACC,0.22
12,CCGCTCGC,0.373
13,ACGTCCGA,0.333
14,GCGGGGGA,0.261
15,AGATAAGC,-0.142
16,GGGACCGA,0.257
17,AAGGCTTG,-0.305
18,CGCGTTCC,0.0249
19,CTTTTTGA,-0.162
20,AGCCGCTA,0.173
21,AAAGTCCA,-0.136
22,AGGCGACG,-0.112
23,CGGTGTAA,0.438
24,ATAGCACG,-0.0126
25,GGCCCGAC,0.358

row,Sequence,PBM E-score
1,AACCCGTG,-0.0372
2,ACTCCGGG,0.327
3,GAGAGTGC,-0.209
4,CCCGCGCG,0.342
5,ACCTTACA,-0.0752
6,CGGCGTCC,0.277
7,GGCCTTAA,0.377
8,TAACAGTA,-0.227
9,GAGCCCGC,0.252
10,CCCGGTGC,0.315
11,AGACCGAT,0.272
12,AAACCCCT,0.153
13,GTGTCGGA,0.357
14,ACGGGAAC,0.205
15,AATCCCAA,0.0066
16,CAGCGGAG,0.352
17,GGGCGGAC,0.408
18,AGACCCAG,-0.291
19,ACCGATGA,0.264
20,AGGCCTCA,-0.264
21,ATGAAAGC,-0.0893
22,AGGTGTCA,0.12
23,CGGTCCGA,0.389
24,CACTTGCG,-0.0879
25,CCAGAAGC,0.0499

row,Sequence,PBM E-score
1,GAATCGAA,-0.175
2,AAGCGGAC,0.352
3,AGATCAAG,-0.211
4,CGCCGCGC,0.368
5,ACGGCAAT,0.377
6,CGCGGTGC,0.378
7,AGACGCCG,0.399
8,CCGTCGGA,0.37
9,GGGACTGA,-0.172
10,GTGTCCGA,0.231
11,TATCCTAA,-0.109
12,AGAGTGAT,-0.258
13,ATTACCCG,0.176
14,ACACCGCC,0.459
15,ATGTCGGA,0.303
16,ATACCAGA,-0.177
17,AAAAGCCG,0.38
18,CTATCCGC,0.0573
19,CCCAGTAG,-0.128
20,AGCTTTTG,-0.139
21,CACTCCGG,0.219
22,CTAATGCC,0.285
23,TCCGACGA,0.252
24,CAAAGTAG,-0.164
25,CCCCGCTC,0.371

row,Sequence,PBM E-score
1,AGACCAGA,-0.27
2,CAAGACCG,0.312
3,CCCCGGGA,0.268
4,AAAGAGAA,-0.00974
5,ACGTTGAA,-0.0556
6,ACGGATAT,0.367
7,CCCCGAGG,0.148
8,AGAGTTTA,-0.0332
9,AACATCCC,0.149
10,ACTGCGAC,0.202
11,ACCGCTGC,0.364
12,CGGTTTTA,0.41
13,AGCGGCAT,0.401
14,CTTCACAC,-0.0447
15,AGCTATCG,-0.103
16,AACCCCCA,-0.0755
17,CGACCGAC,0.271
18,ACTACCGG,0.279
19,AAAACACT,0.0252
20,GGCACCGA,0.351
21,GAACTGCC,-0.118
22,ACCGCCAT,0.265
23,GAACGTTC,-0.114
24,ACCCGCTA,0.0951
25,ACACCGTC,0.424

row,Sequence,PBM E-score
1,CAAGCGGC,0.379
2,CAGCGGAA,0.164
3,AATATCCG,0.39
4,ATGAAAAC,0.116
5,ACACCTGT,0.0542
6,ATAAGTCC,0.443
7,CAATCCGG,0.167
8,CCCGTCGC,0.25
9,GGGCGGAA,0.241
10,AAGCCCTT,-0.131
11,AAGAACTA,-0.0107
12,TCTGAGCA,-0.254
13,CTGTCCGC,0.129
14,GCACCGCA,0.361
15,AGTGTTAC,-0.0686
16,AGGCATCC,-0.261
17,CATATCAC,0.0389
18,ACGGCGTC,0.392
19,GCAGTTCA,-0.151
20,CAATTGTC,-0.0888
21,AGTAAAGA,0.143
22,AGTCCACC,0.0594
23,AGCTCTCC,-0.325
24,CATGCCGC,0.312
25,AACCGCAC,0.00707

row,Sequence,PBM E-score
1,AGAGCGGA,0.312
2,AACGCCGA,0.456
3,ACTCCGCG,0.357
4,TAAAAAGA,0.046
5,ACATAGAA,-0.0458
6,GAGTCCGA,0.286
7,GAACCATC,-0.135
8,AAAGCGCG,0.121
9,ATGAACCA,-0.252
10,AGTCGTAC,-0.189
11,AGTCAAAA,-0.00563
12,GAGCCTCC,-0.123
13,CGGATGTA,0.381
14,CATGCCGG,0.344
15,ATTATCCG,0.359
16,TCAATCCA,-0.0437
17,GACCGCAA,0.248
18,ATCGGATA,0.19
19,ATAACCCC,0.412
20,GCGCCGAC,0.28
21,ACAGCGTA,-0.0758
22,ATTGAAAT,-0.0501
